Screen size: about 310,000 compounds; about 17,000 (5.5%) were called active. A call without a number means that no potency is given here. Roughly 11% stayed inconclusive and do not appear here. The full list was thinned out, with actives kept by preference. Values without a mark were called inactive. Calls come from the whole dose curve; as a rule, active = well fitted inhibition curve with a large enough effect; inconclusive = small, poorly fitted or top-dose-only effect, or effect the other way; inactive = no such curve, though single readings can be large or run the other way.
These compounds were tested against Nuclear receptor ROR-gamma (Mus musculus) (UniProt P51450) (assay: qHTS for inhibitors of ROR gamma transcriptional activity). Details: Drosophila S2 Gal4-RORgamma UAS-luciferase reporter, 20 h; series mostly up to 53.6 µM.
Source text: NIH Molecular Libraries Probe Production Network [MLPCN] NIH Chemical Genomics Center [NCGC] MLPCN Grant: R03 DA026211-01 Assay Provider: Dan Littman, New York University Assay Overview: The retinoic acid-related orphan receptor (ROR) gamma is a transcription factor that has a central role in the differentiation of Th17 cells, a subset of T helper cells that secrete the inflammatory cytokines IL-17, IL-17F, and IL-22. Th17 cells have been implicated in graft versus host disease, autoimmune disease and asthma. ROR gamma is induced in naive T helper cells in the presence of TGF-beta combined with IL-6, IL-21, or IL-23, and thereafter directs the expression of the Th17 lineage cytokines. To study the mechanism of action of ROR gamma, an insect cell-based assay was screened. This Drosophila Schneider cell line was stably transfected with two vectors: a gene expressing a fusion of the Gal4 DNA binding domain and ROR gamma transactivation domain under the control of the metallothionine promoter and a Photinus luciferase reporter regulated by the Gal4 binding site enhancer, UAS. […] Small molecule inhibitors of ROR gamma activity are detected by a decrease in luciferase reporter activity.
Assay Protocol Summary: For screening, 600 cells in 4 uL/well were dispensed into white solid 1536-well plates (Grenier) using a solenoid-based dispenser. Following transfer of 23 nL compound or DMSO vehicle by a pin tool, the plates were incubated 1 hr at ambient temperature, and 1 uL/well copper sulfate (700 uM final concentration) was added. The plates were centrifuged 15 s at 1000 RPM and incubated 20 hr at ambient temperature. After addition of 1.5 uL Photinus luciferase detection reagent, the plates were incubated 10 min at ambient temperature and then read by an ViewLux (Perkin Elmer) to detect luminescence. Keywords: NIH Roadmap, MLPCN, MLI, MLSMR, qHTS, NCGC, qHTS, nuclear hormone receptor, retinoic acid-related orphan receptor, ROR gamma
Note: nearly all actives have a fitted effect of over 60% in size.
Potency is the fitted concentration of half-maximal effect.

Chain of Nuclear receptor ROR-gamma (Mus musculus) (P51450 whole entry, looked up, the tested form may be a part): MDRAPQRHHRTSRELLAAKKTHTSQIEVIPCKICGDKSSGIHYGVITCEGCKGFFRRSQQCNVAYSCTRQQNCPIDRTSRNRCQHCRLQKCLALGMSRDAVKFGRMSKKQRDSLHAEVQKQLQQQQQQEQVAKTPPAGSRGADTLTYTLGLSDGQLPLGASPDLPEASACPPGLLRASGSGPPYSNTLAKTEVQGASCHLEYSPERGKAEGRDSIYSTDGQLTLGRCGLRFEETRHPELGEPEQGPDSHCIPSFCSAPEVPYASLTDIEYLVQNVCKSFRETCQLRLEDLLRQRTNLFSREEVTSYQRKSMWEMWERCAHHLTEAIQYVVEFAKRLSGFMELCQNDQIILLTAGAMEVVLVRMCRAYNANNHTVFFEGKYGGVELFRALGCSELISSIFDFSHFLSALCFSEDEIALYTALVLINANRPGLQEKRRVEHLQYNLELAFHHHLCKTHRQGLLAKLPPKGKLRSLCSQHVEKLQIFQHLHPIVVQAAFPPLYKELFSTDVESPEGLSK

| Structure (SMILES) | activity change, negative = inhibition | Potency |
| --- | --- | --- |
| O=C(Nc1ccc(C(=O)O)c(O)c1)c1ccccc1 | – | inactive |
| O=C(Nc1cccc2cccnc12)c1cccc(N2C(=O)CCC2=O)c1 | – | inactive |
| O=C1CCCC2=C1C(c1ccccc1)n1c(s/c(=C/c3cccc(F)c3)c1=O)=N2 (configuration not stated) | – | inactive |
| Cc1ccc(NC(=S)N2CCN(c3ncccn3)CC2)cc1C | – | 12.6 µM (active) |
| CCOC(=O)/C(C#N)=C/c1ccc(N2CCCCC2)cc1 | – | inactive |
| Cc1cccc(C(=O)Nc2ccc(CC(=O)O)cc2)c1 | – | 7.94 µM (active) |
| Cc1ccc(NC(=O)CSc2cccc3cccnc23)c(C)c1 | – | 10 µM (active) |
| CCC(=O)Nc1ccc(C(=O)Nc2cc(C)on2)cc1 | – | inactive |
| CCOc1ccc(N2CC(C(=O)NCc3ccccn3)CC2=O)cc1 (configuration not stated) | – | inactive |
| O=C1CCC(C(=O)N2CCC(O)(c3ccccc3)CC2)CN1CCc1ccccc1 (configuration not stated) | – | inactive |
| CCOC(=O)c1c(NC(=S)NC(=O)/C=C/c2cccs2)sc(C)c1C | – | 1.26 µM (active) |
| Cc1ccc(-c2cc(C(=O)NN)n[nH]2)o1 | – | inactive |
| COc1ccc(/C=C(/CC(=O)Nc2ccc(C)cc2)c2nc3ccccc3s2)cc1 | – | inactive |
| O=c1c2ccccc2ncn1/N=C/c1ccccc1 | – | 10 µM (active) |
| O=C(O)c1ccc2c(c1)C(=O)N(c1ccc(/C=C/C(=O)c3ccccc3)cc1)C2=O | – | inactive |
| NS(=O)(=O)c1ccc(NC(=S)NC(=O)c2cccnc2)cc1 | – | inactive |
| CC(CC(=O)N1CCN(c2ccccc2)CC1)S(=O)(=O)c1ccc2c(c1)NC(=O)CS2 (configuration not stated) | – | inactive |
| O=C(Nc1cccc(NC(=O)c2cccc(F)c2)c1)c1ccccc1 | – | inactive |
| CC(=O)Nc1ccc(S(=O)(=O)N(C)c2nc3ccccc3nc2Cl)cc1 | – | inactive |
| COc1ccc(/C=N/NC(=O)C2CC2)c(OC)c1OC | – | inactive |
| COc1ccc(C(=O)NNC(=O)c2cc(C)[nH]n2)cc1 | – | inactive |
| O=C(NCc1ccco1)C(c1ccncc1)N(C(=O)Cn1nnc2ccccc21)c1ccccc1 (configuration not stated) | – | inactive |
| Cc1ccc(S(=O)(=O)N(Cc2ccccc2)c2ccccn2)cc1[N+](=O)[O-] | – | inactive |
| Cc1c(NC(=O)c2cccnc2)c(=O)n(-c2ccccc2)n1C | – | inactive |
| CCC(=O)NC(=S)Nc1ccc(NC(=O)c2ccco2)c(Cl)c1 | – | 2.51 µM (active) |
| CCOc1ccc(-n2c(SCC(=O)Nc3ccc(OC)cc3)nc3sc4c(c3c2=O)CCN(C)C4)cc1 | – | inactive |

| Structure (SMILES) | activity change, negative = inhibition | Potency |
| --- | --- | --- |
| CC(=O)Nc1ccc(C(=O)Nc2nc(-c3cc(C)n(Cc4ccccc4)c3C)cs2)cc1 | 3.29% [at 10 µM] | – |
| CC(C)[C@H](NC(=O)N1CCn2c1nc1ccccc12)C(=O)NCCc1ccccc1 | – | inactive |
| O=C(CC1C(=O)NCCN1CC(c1ccccc1)c1ccccc1)NCC1CCOCC1 (configuration not stated) | – | inactive |
| CCCc1nnc(SCC(=O)Nc2ccc(C(=O)OCC)cc2)o1 | – | inactive |
| Cc1cccc(NC(=O)COC(=O)CCc2ccccc2)c1C | -18.4% [at 1.91 µM] | – |
| Cn1c(-c2sc3cc(C(F)(F)F)cnc3c2-c2ccccc2)n[nH]c1=S | – | 2.82 µM (active) |
| COc1cccc(/C=C/c2ccc3ccccc3n2)c1OC(C)=O | – | 2 µM (active) |
| Cc1cc(=O)oc2cc(OC(C)C(=O)NCCc3ccc(S(N)(=O)=O)cc3)ccc12 (configuration not stated) | – | inactive |
| C=CCn1c(C23CC4CC(CC(C4)C2)C3)n[nH]c1=S | – | 2.82 µM (active) |
| CC1CCCCC1NC(=O)CCS(=O)(=O)c1ccc2c(c1)NC(=O)CO2 (configuration not stated) | – | inactive |
| COc1ccc(-n2nc3c(N4CCC(C(=O)NCc5ccccc5)CC4)nnc(C)c3c2C)cc1 | – | inactive |
| O=C(c1ccc[nH]c1=S)N1CCN(S(=O)(=O)c2ccc(Br)cc2Cl)CC1 | – | 22.4 µM (active) |
| O=c1c(-c2ccc(F)cc2)nc2cnc(N3CCNCC3)nc2n1Cc1cccs1 | – | inactive |
| O=c1c([N+](=O)[O-])cc(C(F)(F)F)cn1Cc1cccc(Cl)c1 | – | inactive |
| CCOC(=O)NN1C(=O)c2ccccc2NC1c1cccc(O)c1 (configuration not stated) | – | inactive |
| O=C(Nc1cccc(Cl)c1)Nc1nnc(-c2ccccc2)o1 | – | inactive |
| COc1ccc(CCNS(=O)(=O)c2ccc(F)cc2)cc1OC | – | inactive |
| CSc1cccc(NC(=O)CN2C(=O)COc3ccc(S(=O)(=O)N4CCOCC4)cc32)c1 | – | inactive |
| O=c1c(-c2ccccc2Cl)c[nH]n1-c1ccccc1 | – | inactive |
| CCN(CC)CC(=O)c1c[nH]c2ccc(OC)cc12 | – | inactive |
| Oc1ccccc1/C=N/n1c(-c2cccs2)n[nH]c1=S | – | 10 µM (active) |
| CCN(CC)S(=O)(=O)c1cccc(-c2n[nH]c(=S)n2/N=C/c2ccc(C(=O)OC)cc2)c1 | – | inactive |
| COc1ccc(NC(=O)CNC(=O)Cc2ccccc2)cc1OC | – | inactive |
| O=C(C1CCCN(S(=O)(=O)c2ccc([N+](=O)[O-])cc2)C1)N1CCCCC1 (configuration not stated) | – | inactive |
| COC(=O)CN1C(=O)[C@H]2[C@@H](C3CC3)N3C(=O)CN(Cc4ccc(-c5ccccc5)cc4)C(=O)[C@@]3(Cc3ccccc3)[C@H]2C1=O | – | inactive |
| Cc1ccc(S(=O)(=O)Nc2nc(C)cc(N/N=C/c3ccc(O)cc3)n2)cc1 | – | inactive |

Reference: PubChem BioAssay AID2551 (National Center for Advancing Translational Sciences (NCATS), 2010)
